Data from the supplement of paper PMC12532568.
Structures can show the parent of a compound that is named as a salt.

Each compound was assayed on Danio rerio larvae Tg(actc1b:ZsGreen-LC3), 3 dpf (assay: LC3 puncta relative area vs vehicle, with NH4Cl (autophagic flux) (log2 fold change); higher = more autophagy). Conditions: 10 µM; treatment time 16 h; NH4Cl: + 100 mM, 4 h.
Protocol: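 Transgenic Tg(actc1b:ZsGreen-map1lc3) zebrafish larvae (2 dpf) were treated for 16 h with Tocris library compounds at 10 µM (n = 12 larvae per compound). Skeletal-muscle LC3 puncta area relative to body area was measured by high-content confocal imaging before and after 4 h of 100 mM NH4Cl (autophagic flux), normalised to vehicle (DMSO), and reported as log2 fold change.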

SMILES	LC3 puncta (log2)
NC(=O)Nc1sc(-c2ccc(F)cc2)cc1C(N)=O	0.588
CC12CC3CC(C)(C1)CC(N)(C3)C2 [Memantine hydrochloride]	0.723
Cc1ccc(OCC(O)C(C)NC(C)C)c2c1CCC2 (stereo not given) [ICI 118,551 hydrochloride]	0.592
Fc1ccc(C(c2ccc(F)cc2)N2CCN(C/C=C/c3ccccc3)CC2)cc1 [Flunarizine dihydrochloride]	0.536
CC(N)(Cc1ccc(O)c(O)c1)C(=O)O (stereo not given)	0.209
NS(=O)(=O)c1cc2c(cc1Cl)NC(C1CC3C=CC1C3)NS2(=O)=O (stereo not given) [Cyclothiazide]	0.416
N[C@H]1CCN(O)C1=O	0.023
Cc1ccc2c(c1)c1c3n2CCNC3CCC1 (stereo not given) [Pirlindole mesylate]	0.527
CC(C)Oc1ccc2c(=O)c3cc(C(=O)O)ccc3oc2c1	0.814
CCCCOc1cc(CC2CNC(=O)N2)ccc1OC (stereo not given)	0.0673
COc1cc2nc(N3CCN(C(=O)c4ccco4)CC3)nc(N)c2cc1OC [Prazosin hydrochloride]	0.478
N[C@H](C(=O)O)c1ccc(C(=O)O)c(O)c1 [(S)-4-Carboxy-3-hydroxyphenylglycine]	-0.0785
Nc1cc(N2CCCCC2)nc(N)[n+]1[O-] [Minoxidil]	0.501
Cc1ccc(/C(=C\CN2CCCC2)c2ccccn2)cc1 [trans-Triprolidine hydrochloride]	-0.196
CNCCCCOc1ccccc1Cc1ccccc1 [Bifemelane]	0.532
c1cc2c(cc1C1CCCCC1)c1c3n2CCNC3CCC1 (stereo not given) [Tetrindole mesylate]	0.836
CC#CCOC(=O)C1=CCCN(C)C1 [Arecaidine but-2-ynyl ester tosylate]	0.452
NC(=O)CCCCn1ccc(NC(N)=NCC(F)(F)F)n1	0.72
O=C(/C=C/c1ccc(O)c(O)c1)O[C@H](Cc1ccc(O)c(O)c1)C(=O)O [Rosmarinic acid]	0.0251
CC1=NN(c2ccccc2)C(=O)C1 [Edaravone]	0.405

SMILES	LC3 puncta (log2)
COCCOC(=O)C1=C(C)NC(C)=C(C(=O)OC(C)C)C1c1cccc([N+](=O)[O-])c1 (stereo not given) [Nimodipine]	0.885
C1COC(NC(C2CC2)C2CC2)=N1 [Rilmenidine hemifumarate]	0.305
NC(=O)OCC(COC(N)=O)c1ccccc1 [Felbamate]	-0.777
CCN(CC)CCOc1ccc(Cc2ccccc2)cc1 [DPPE fumarate]	0.857
CC(C)NC[C@H](O)COc1ccc(CC(N)=O)cc1 [(S)-(-)-Atenolol]	0.611
CC1(C(=O)O)NCCc2cc(O)c(O)cc21 (stereo not given) [Salsolinol-1-carboxylic acid]	0.429
NS(=O)(=O)c1cccc2c1c([N+](=O)[O-])cc1nc(O)c(O)nc12	0.16
COc1cc(C(=O)OCCCN2CCCN(CCCOC(=O)c3cc(OC)c(OC)c(OC)c3)CC2)cc(OC)c1OC [Dilazep]	0.426
COc1ccc([C@@H]2Sc3ccccc3N(CCN(C)C)C(=O)[C@@H]2OC(C)=O)cc1 [Diltiazem hydrochloride]	0.194
OCCN(CCO)c1nc(N2CCCCC2)c2nc(N(CCO)CCO)nc(N3CCCCC3)c2n1 [Dipyridamole]	-0.141
CC(C)(Oc1ccc(Cl)cc1)C(=O)O [Clofibric acid]	0.77
c1ccc2sc(N3CCN(Cc4ccc5c(c4)OCO5)CC3)nc2c1 [2-[1-(4-Piperonyl)piperazinyl]benzothiazole]	0.593
CN1CCN(C2=Cc3ccccc3Oc3ccc(Cl)cc32)CC1	0.934
CC(C)[N+]1(C)[C@@H]2CC[C@H]1C[C@@H](OC(=O)C(CO)c1ccccc1)C2 (stereo not given in full) [Ipratropium bromide]	0.284
O=C(O)c1cc(=O)c2ccccc2[nH]1 [Kynurenic acid]	-0.156
O=[N+]([O-])c1cccc2c(Br)[nH]nc12 [3-Bromo-7-nitroindazole]	0.697
Nc1nc2ccc(OC(F)(F)F)cc2s1 [Riluzole]	0.631
O=C(O)C=C1CCCc2ccccc2C1O (stereo not given)	-0.285
CCCCCCN(CCCCCC)C(=O)Cc1c(-c2ccc(Cl)cc2)[nH]c2ccc(Cl)cc12	0.58
O=C1CC2(CCCC2)CC(=O)N1CCNCC1COc2ccccc2O1 (stereo not given)	0.515
